Source: PubChem BioAssay AID1159580 (chemical genetic matrix, 2015)
In all, about 5,500 compounds went through this assay and about 2,000 (36%) were called active. Not shown: some 18% with an inconclusive outcome. Cut-off read from the data, not from the text of the source: active = normalized growth mostly below about 0.91 (no sharp cut-off); inconclusive = no clear call, values can overlap the other calls; inactive = mostly above about 0.92. This is one part of the list.

Assay: chemical genetic growth profiling, strain panel (AID 1159580);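 note: tested at 20 µM; growth read once vehicle control cultures reached saturation at 30 °C; 1 = growth at the plate median or of vehicle wells; lower values mean less growth of the strain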
Conditions: growth OD
[1] = S. cerevisiae deletion strains, locus YAL013W, strain DEP1, stronger effect = lower value
[2] = S. cerevisiae deletion strains, locus YBR229C, strain ROT2, stronger effect = lower value
[3] = S. cerevisiae deletion strains, locus YDL101C, strain DUN1, stronger effect = lower value
[4] = S. cerevisiae deletion strains, locus YDL134C, strain PPH21, stronger effect = lower value
[5] = S. cerevisiae deletion strains, locus YDR150W, strain NUM1, stronger effect = lower value
[6] = S. cerevisiae deletion strains, locus YEL061C, strain CIN8, stronger effect = lower value
[7] = S. cerevisiae deletion strains, locus YGR078C, strain PAC10, stronger effect = lower value
[8] = S. cerevisiae deletion strains, locus YHR030C, strain SLT2, stronger effect = lower value
[9] = S. cerevisiae deletion strains, locus YHR087W, strain rtc3, stronger effect = lower value
[10] = S. cerevisiae deletion strains, locus YJR043C, strain POL32, stronger effect = lower value
[11] = S. cerevisiae deletion strains, locus YJR075W, strain HOC1, stronger effect = lower value
[12] = S. cerevisiae deletion strains, locus YLR039C, strain RIC1, stronger effect = lower value
[13] = S. cerevisiae deletion strains, locus YLR058C, strain SHM2 (second series), stronger effect = lower value
[14] = S. cerevisiae deletion strains, locus YLR085C, strain ARP6, stronger effect = lower value
[15] = S. cerevisiae deletion strains, locus YLR262C, strain YPT6, stronger effect = lower value
[16] = S. cerevisiae deletion strains, locus YML094W, strain GIM5, stronger effect = lower value
[17] = S. cerevisiae deletion strains, locus YMR219W, strain ESC1, stronger effect = lower value
[18] = S. cerevisiae deletion strains, locus YMR263W, strain SAP30, stronger effect = lower value
[19] = S. cerevisiae deletion strains, locus YMR307W, strain GAS1, stronger effect = lower value
[20] = S. cerevisiae deletion strains, locus YNL153C, strain GIM3, stronger effect = lower value
[21] = S. cerevisiae deletion strains, locus YNL298W, strain CLA4 (second series), stronger effect = lower value
[22] = S. cerevisiae deletion strains, locus YNL322C, strain KRE1, stronger effect = lower value
[23] = S. cerevisiae deletion strains, locus YNR030W, strain Alg12, stronger effect = lower value
[24] = S. cerevisiae deletion strains, locus YOL006C, strain TOP1, stronger effect = lower value
[25] = S. cerevisiae deletion strains, locus YPL055C, strain LGE1, stronger effect = lower value
[26] = S. cerevisiae deletion strains, locus YPL241C, strain CIN2, stronger effect = lower value
[27] = S. cerevisiae deletion strains, locus YPR135W, strain CTF4, stronger effect = lower value
[28] = S. cerevisiae deletion strains, locus YCL061C, strain MRC1, stronger effect = lower value
[29] = S. cerevisiae deletion strains, locus YKL190W, strain CNB1, stronger effect = lower value
[30] = S. cerevisiae strains, strain wild type, stronger effect = lower value

Measured: normalized growth

Cc1c(S(=O)(=O)c2ccc(Cl)cc2)cnc2cc(C(C)(C)C)nn12
inactive: [1] 1.01 | [2] 1.02 | [3] 1 | [4] 1.03 | [5] 0.987 | [6] 1.01 | [7] 1.01 | [8] 1.07 | [9] 1.01 | [10] 1.01 | [11] 1.01 | [12] 1.03 | [13] 1.01 | [14] 1.02 | [15] 1.03 | [16] 1.01 | [17] 1.01 | [18] 0.982 | [19] 0.945 | S. cerevisiae deletion strains, locus YNL128W, strain TEP1, stronger effect = lower value 1.01 | [20] 1 | [21] 1.05 | [22] 1.01 | [23] 1.05 | [24] 1.06 | [25] 1.01 | [26] 0.996 | [27] 1.06

O=[N+]([O-])c1ccc(S(=O)(=O)c2ccccc2)nc1S(=O)(=O)c1ccccc1
inactive: S. cerevisiae deletion strains, locus YBL105C, strain PKC1, stronger effect = lower value 0.914 | S. cerevisiae deletion strains, locus YBR135W, strain CKS1, stronger effect = lower value 0.903 | S. cerevisiae deletion strains, locus YBR136W, strain MEC1, stronger effect = lower value 0.93 | S. cerevisiae deletion strains, locus YBR160W, strain CDC28, stronger effect = lower value 0.915 | S. cerevisiae deletion strains, locus YDL017W, strain CDC7, stronger effect = lower value 0.942 | S. cerevisiae deletion strains, locus YDL028C, strain MPS1, stronger effect = lower value 0.972 | [3] 0.922 | S. cerevisiae deletion strains, locus YDL108W, strain KIN28, stronger effect = lower value 0.94 | S. cerevisiae deletion strains, locus YDL132W, strain cdc53, stronger effect = lower value 0.931 | S. cerevisiae deletion strains, locus YDR052C, strain DBF4, stronger effect = lower value 0.942 | S. cerevisiae deletion strains, locus YDR054C, strain cdc34, stronger effect = lower value 0.904 | S. cerevisiae deletion strains, locus YDR226W, strain ADK1, stronger effect = lower value 0.904 | S. cerevisiae deletion strains, locus YFL009W, strain cdc4, stronger effect = lower value 0.918 | S. cerevisiae deletion strains, locus YFL029C, strain CAK1, stronger effect = lower value 0.885 | S. cerevisiae deletion strains, locus YFR003C, strain YPI1, stronger effect = lower value 0.974 | S. cerevisiae deletion strains, locus YFR028C, strain CDC14, stronger effect = lower value 0.893 | S. cerevisiae deletion strains, locus YGR092W, strain DBF2, stronger effect = lower value 0.785 | S. cerevisiae deletion strains, locus YHR079C, strain IRE1, stronger effect = lower value 0.88 | S. cerevisiae deletion strains, locus YIL147C, strain SLN1, stronger effect = lower value 0.974 | S. cerevisiae deletion strains, locus YJR016C, strain ILV3, stronger effect = lower value 0.936 | S. cerevisiae deletion strains, locus YKL048C, strain ELM1, stronger effect = lower value 0.948 | S. cerevisiae deletion strains, locus YKL101W, strain HSL1, stronger effect = lower value 0.777 | S. cerevisiae deletion strains, locus YLR403W, strain SFP1, stronger effect = lower value 0.748 | S. cerevisiae deletion strains, locus YMR001C, strain CDC5, stronger effect = lower value 0.896 | S. cerevisiae deletion strains, locus YMR205C, strain PFK2 (second series), stronger effect = lower value 0.785 | S. cerevisiae deletion strains, locus YNL006W, strain LST8, stronger effect = lower value 0.99 | S. cerevisiae deletion strains, locus YNL020C, strain ARK1, stronger effect = lower value 0.874 | S. cerevisiae deletion strains, locus YNL161W, strain CBK1, stronger effect = lower value 0.919 | S. cerevisiae deletion strains, locus YNL207W, strain RIO2, stronger effect = lower value 0.916 | S. cerevisiae deletion strains, locus YNL222W, strain SSU72, stronger effect = lower value 0.915 | S. cerevisiae deletion strains, locus YOR061W, strain CKA2, stronger effect = lower value 0.879 | S. cerevisiae deletion strains, locus YOR231W, strain MKK1, stronger effect = lower value 0.809 | S. cerevisiae deletion strains, locus YOR329C, strain SCD5, stronger effect = lower value 0.973 | S. cerevisiae deletion strains, locus YPL153C, strain RAD53, stronger effect = lower value 0.729 | S. cerevisiae deletion strains, locus YPL204W, strain HRR25, stronger effect = lower value 0.706 | S. cerevisiae deletion strains, locus YPL209C, strain IPL1, stronger effect = lower value 0.913 | S. cerevisiae deletion strains, locus YPR025C, strain CCL1, stronger effect = lower value 0.911 | S. cerevisiae deletion strains, locus YPR106W, strain ISR1, stronger effect = lower value 0.921 | S. cerevisiae deletion strains, locus YPR111W, strain DBF20, stronger effect = lower value 0.909 | S. cerevisiae deletion strains, strain NNK1, stronger effect = lower value 0.938
active: S. cerevisiae deletion strains, locus YAR019C, strain CDC15, stronger effect = lower value 0.882 | S. cerevisiae deletion strains, locus YDL214C, strain PRR2, stronger effect = lower value 0.393 | S. cerevisiae deletion strains, locus YDR477W, strain SNF1, stronger effect = lower value 0.473 | S. cerevisiae deletion strains, locus YER123W, strain YCK3, stronger effect = lower value 0.223 | S. cerevisiae deletion strains, locus YER133W, strain GLC7, stronger effect = lower value 0.361 | S. cerevisiae deletion strains, locus YFR019W, strain FAB1, stronger effect = lower value 0.62 | S. cerevisiae deletion strains, locus YGR040W, strain KSS1, stronger effect = lower value 0.443 | S. cerevisiae deletion strains, locus YGR052W, strain FMP48, stronger effect = lower value 0.353 | [8] 0.334 | S. cerevisiae deletion strains, locus YHR082C, strain KSP1, stronger effect = lower value 0.364 | S. cerevisiae deletion strains, locus YHR205W, strain SCH9, stronger effect = lower value 0.47 | S. cerevisiae deletion strains, locus YJL095W, strain BCK1, stronger effect = lower value 0.401 | S. cerevisiae deletion strains, locus YJR066W, strain TOR1 (second series), stronger effect = lower value 0.438 | S. cerevisiae deletion strains, locus YJR066W, strain TOR1, stronger effect = lower value 0.299 | S. cerevisiae deletion strains, locus YKL193C, strain SDS22, stronger effect = lower value 0.871 | S. cerevisiae deletion strains, locus YKL203C, strain TOR2, stronger effect = lower value 0.555 | S. cerevisiae deletion strains, locus YLR113W, strain HOG1, stronger effect = lower value 0.184 | S. cerevisiae deletion strains, locus YLR133W, strain CKI1, stronger effect = lower value 0.691 | S. cerevisiae deletion strains, locus YML070W, strain DAK1, stronger effect = lower value 0.433 | S. cerevisiae deletion strains, locus YMR277W, strain FCP1, stronger effect = lower value 0.87 | S. cerevisiae deletion strains, locus YNL183C, strain NPR1, stronger effect = lower value 0.178 | S. cerevisiae deletion strains, locus YOL078W, strain AVO1, stronger effect = lower value 0.879 | S. cerevisiae deletion strains, locus YOL136C, strain PFK27, stronger effect = lower value 0.533 | S. cerevisiae deletion strains, locus YOR119C, strain RIO1, stronger effect = lower value 0.442 | S. cerevisiae deletion strains, locus YPL256C, strain CLN2, stronger effect = lower value 0.293 | S. cerevisiae deletion strains, strain TSCII, stronger effect = lower value 0.872

O=[N+]([O-])c1cc(Cl)ccc1S(=O)(=O)c1ccccc1
inactive: [1] 0.987 | [2] 0.996 | [28] 0.994 | [3] 0.98 | [4] 0.999 | [5] 0.97 | [6] 0.969 | [7] 0.993 | S. cerevisiae deletion strains, locus YGR229C, strain SMI1, stronger effect = lower value 0.98 | [8] 0.836 | [9] 1.02 | [10] 0.978 | [11] 0.995 | [13] 0.996 | [14] 0.796 | [16] 0.933 | [17] 0.998 | [18] 0.996 | [19] 0.829 | [20] 0.985 | [21] 0.955 | [22] 0.987 | [23] 0.974 | [25] 0.996 | [26] 0.958 | [27] 0.803
active: [12] 0.634 | [15] 0.705

CC(C)(C)OC(=O)C(C)(C)S(=O)(=O)c1ccc(Cl)cc1
inactive: [1] 1.01 | [2] 0.983 | [28] 0.979 | [3] 0.977 | [4] 0.995 | [5] 0.992 | [6] 1 | [7] 0.992 | [8] 0.955 | [9] 1.01 | [11] 0.973 | [29] 0.994 | [12] 0.958 | [13] 1.01 | [14] 1.05 | [15] 0.927 | [16] 0.987 | [17] 0.995 | [18] 0.992 | [20] 0.98 | [21] 1.02 | [22] 0.984 | [23] 0.983 | [24] 1.01 | [25] 1.02 | [26] 1.01 | [27] 1.04 | [30] 1

O=[N+]([O-])c1ccc(S(=O)(=O)c2ccc(Cl)cc2)cc1O
active: [1] 0.82 | [2] 0.766 | [3] 0.715 | [7] 0.81 | [9] 0.692 | [10] 0.832 | [11] 0.64 | [12] 0.723 | [13] 0.822 | [15] 0.639 | [17] 0.797 | [18] 0.814 | [20] 0.846 | [22] 0.86 | [25] 0.709
inactive: [4] 0.938 | [5] 0.811 | [6] 0.924 | [8] 0.954 | [29] 0.978 | [14] 0.947 | [16] 0.94 | [21] 0.915 | [23] 0.94 | [26] 0.934 | [27] 0.99 | [30] 0.952
